Here are results for 39 compounds from PubChem BioAssay (Tox21).

Values without a mark were called inactive. Activity calls are given as the source filed them. The call rests on the fitted dose curve.
On the % scale 0 is the no-effect control and ±100 the full control effect.

Chain of Acetylcholinesterase (Homo sapiens) (P22303 whole entry, looked up): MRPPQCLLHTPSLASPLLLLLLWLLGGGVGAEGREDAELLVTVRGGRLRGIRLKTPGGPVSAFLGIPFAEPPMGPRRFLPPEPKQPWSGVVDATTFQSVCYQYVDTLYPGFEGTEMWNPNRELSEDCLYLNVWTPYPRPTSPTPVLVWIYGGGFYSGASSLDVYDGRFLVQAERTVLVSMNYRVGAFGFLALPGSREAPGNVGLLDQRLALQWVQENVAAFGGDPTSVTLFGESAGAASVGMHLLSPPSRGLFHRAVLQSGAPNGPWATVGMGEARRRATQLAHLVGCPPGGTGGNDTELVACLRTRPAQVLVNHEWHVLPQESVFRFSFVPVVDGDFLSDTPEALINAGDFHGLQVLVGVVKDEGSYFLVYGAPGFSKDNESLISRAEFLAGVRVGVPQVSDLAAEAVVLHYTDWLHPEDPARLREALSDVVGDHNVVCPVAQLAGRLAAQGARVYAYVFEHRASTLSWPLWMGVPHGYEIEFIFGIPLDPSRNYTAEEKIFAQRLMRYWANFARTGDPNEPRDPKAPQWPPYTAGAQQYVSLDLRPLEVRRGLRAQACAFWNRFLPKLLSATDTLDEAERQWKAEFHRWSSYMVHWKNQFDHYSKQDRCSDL

The experiment addresses Acetylcholinesterase (Homo sapiens) (UniProt P22303). The experiment can be described thus: Acetylcholinesterase (AChE) small molecule antagonists: enzyme-based qHTS assay with human liver microsomes (AID 1347399). Further: nearly all actives have a fitted effect of over 60% in size. The following applies: Potency: qHTS inhibition; outcome: qHTS inhibition; series mostly up to 115 µM; activity change, negative = inhibition: at the top concentration. The gist of the method:
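Recombinant human AChE (50 mU/mL in the enzyme mix) and human liver microsomes (0.25 mg/mL final) were preincubated with compound and NADPH (0.25 mg/mL final) for 30 min at 37 C. Acetylthiocholine/DTNB was then added; thiocholine was read colorimetrically after 10 min at room temperature.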
On to `CCOC(=O)C1CC(=O)C(=C(O)C2CC2)C(=O)C1` (centres undefined), for which the “activity change, negative = inhibition” value was -1.83%.
Still for that read-out and setting: the value for `Nc1cccc2c(=O)[nH][nH]c(=O)c12` was 2.21%; that for `OCC(F)(F)F` was -5.49%; that for `O=S1OCCO1` was 0.0799%.
The same measure, in the same setting: next, `CCCCCCCCCCCCS(=O)(=O)Cl`: 0.324% [at 23.6 µM].
As to `CCCCCCCCCCCC[N+](C)(C)CCCCCCCCCCCC`, the “activity change, negative = inhibition” value is 15.9%.
Still for that read-out and setting: next, `O=C(CO)[C@@H](O)[C@H](O)[C@@H](O)CO`: -0.168% [at 53 µM].
On to `CC(=O)Oc1ccc(C(c2ccc(OC(C)=O)cc2)c2ccccn2)cc1`, for which the Potency result is “inactive”.
Turning to `CS(=O)(=O)c1ccc([C@@H](C[C@H]2CCC(=O)C2)C(=O)Nc2cnccn2)cc1Cl`, the “activity change, negative = inhibition” value was 0.769%.
Take `OCCC1CCCCN1` (centres undefined): the “activity change, negative = inhibition” value is -0.153%.
Same read-out and setting: next, `C=CCN(CC=C)CC=C`: -0.462%.
As to `CCCCCCCCCCCCCC[P+](CCCC)(CCCC)CCCC`, the Potency entry is “inactive”.
For the compound `NC(N)=NN=C(/C=C/c1ccc([N+](=O)[O-])o1)/C=C/c1ccc([N+](=O)[O-])o1`, the “activity change, negative = inhibition” value was 11.8% [at 53 µM].
Same read-out and setting: next, `CCCCCCCC(=O)N(C)C`: 0.383%; `CC(C)CCCC(C)NCCC(C)C` (centres undefined): 0.672% [at 53 µM]; `CC[N+](CC)(CC)CCOc1ccc(/C=C/c2ccccc2)cc1`: 4.28% [at 53 µM].
The same measure, in the same setting: the value for `CC(=O)OCCC(C)CC(C)(C)C` (centres undefined) was 0.306%.
On the same count and under the same terms, next, `CCCOC(=O)c1ccc(O)cc1`: 2.8%.
Consider `Cc1cscn1`, for which the “activity change, negative = inhibition” value is -3.07%.
Still for that read-out and setting: next, `C[C@H]1O[C@@H](O[C@H]2CC[C@@]3(C)[C@H](CC[C@@H]4[C@@H]3C[C@@H](O)[C@]3(C)[C@@H](C5=CC(=O)OC5)CC[C@]43O)C2)C[C@H](O)[C@@H]1O[C@H]1C[C@H](O)[C@H](O[C@H]2C[C@H](O)[C@H](O[C@@H]3O[C@H](CO)[C@@H](O)[C@H](O)[C@H]3O)[C@@H](C)O2)[C@@H](C)O1`: 1.76% [at 53 µM]; `CCNS(=O)(=O)c1ccc(C)cc1`: 0%; `CC(CO)CO`: -0.171%.
The same measure, in the same setting: next, `CC/C=C\CC/C=C/CO`: -1.49%; `CCCCCCOC(=O)CC(CC(=O)OCCCCCC)(OC(=O)CCC)C(=O)OCCCCCC`: 0.437%.
In the case of `CSc1nc(NC2CC2)nc(NC(C)(C)C)n1`, the “activity change, negative = inhibition” value was -0.153%.
The same measure, in the same setting: next, `C/C=C1\C(=O)C[C@H]2[C@@H]3CCC4=CC(=O)CC[C@]4(C)[C@H]3CC[C@]12C`: -0.324% [at 53 µM]; `CCOc1ccc2ccccc2c1C(=O)N[C@@H]1C(=O)N2[C@@H]1SC(C)(C)[C@@H]2C(=O)O`: 0.443% [at 53 µM]; `Cc1c(C)c([N+](=O)[O-])c(C(C)(C)C)c([N+](=O)[O-])c1C`: 0.464%.
On the same count and under the same terms, the value for `Cc1cc2c(cc1C(F)(F)F)N(C(=O)Nc1ccc(Oc3cccnc3C)nc1)CC2` was 0.857%; that for `Cc1nccn1CC1CCc2c(c3ccccc3n2C)C1=O` (centres undefined) was -0.0923% [at 53 µM]; that for `O=C(OCC(COC(=O)c1cccnc1)(COC(=O)c1cccnc1)COC(=O)c1cccnc1)c1cccnc1` was -2.16% [at 53 µM].
Still for that read-out and setting: next, `CCCCCCCOC(=O)c1ccccc1C(=O)OCCCCCCC`: -0.328%; `CCC(C)OC(C)CC` (centres undefined): 0.171%.
On to `NCCCCCCNCCCCCCN`, for which the “activity change, negative = inhibition” value was -0.163%.
Same read-out and setting: the value for `NC(=O)NS(=O)(=O)c1ccc(Cl)cc1` was 4.34% [at 53 µM]; that for `CN(C)CCOCCN(C)CCO` was -0.622%.
Consider `CCNC(=O)C1CC(C)CCC1C(C)C` (centres undefined), for which the “activity change, negative = inhibition” value is 0.917%.
On to `C=C(C)C(=O)NCCCN(C)C`, for which the “activity change, negative = inhibition” value was 0.153%.
Still for that read-out and setting: next, `O=c1[nH]c(=O)n([C@H]2C[C@H](O)[C@@H](CO)O2)cc1I`: 16.5% [at 53 µM].
